Experiments:
Assay in all cases: PBM binding z-score (relative to random genomic background probes); higher = stronger binding; sequences stand for … in GC…GCGATTGACAGCGTAGAATGAAGG
[1] = test system: FXR:RXRa (NR concentration 270 nM, RXRa partner concentration 90 nM)
Summary of the method: (§1)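 Antibodies against each partner of ligand-free nuclear receptor dimers (one per run) detected binding on custom Agilent 4×180K protein-binding microarrays after 1 h incubation. The double-stranded probes had 34-nt variable regions carrying direct-repeat seeds, single-nucleotide variants, half-site ablations and random human genomic background sequences. Binding z-scores, from regression-normalized fluorescence, use the random background probes as reference.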

[2] = test system: LXRa:RXRa (NR concentration 270 nM, RXRa partner concentration 90 nM)
Summary of the method: as §1

[3] = test system: LXRa homodimer (NR concentration 270 nM)
Summary of the method: as §1

[4] = test system: LXRb:RXRa (NR concentration 270 nM, RXRa partner concentration 90 nM)
Summary of the method: as §1

[5] = test system: LXRb homodimer (NR concentration 270 nM)
Summary of the method: as §1

[6] = test system: PPARa:RXRa (NR concentration 270 nM, RXRa partner concentration 90 nM)
Summary of the method: as §1

[7] = test system: PPARg:RXRa (NR concentration 180 nM, RXRa partner concentration 90 nM)
Summary of the method: as §1

[8] = test system: PPARg:RXRa 270nM:90nM, anti-RXR (NR concentration 270 nM, RXRa partner concentration 90 nM)
Summary of the method: as §1

[9] = test system: PPARg:RXRa 30nM:10nM, anti-RXR (NR concentration 30 nM, RXRa partner concentration 10 nM)
Summary of the method: as §1

[10] = test system: PPARg:RXRa 90nM:30nM, anti-RXR (NR concentration 90 nM, RXRa partner concentration 30 nM)
Summary of the method: as §1

[11] = test system: PPARg:RXRa DBDmut IVT, anti-RXR (DBD mutation: RXRa K156A/R161A, NR concentration 270 nM, RXRa partner concentration 90 nM)
Summary of the method: as §1

[12] = test system: PPARg:RXRa IVT, anti-PPARg (NR concentration 270 nM, RXRa partner concentration 90 nM)
Summary of the method: as §1

[13] = test system: PPARg DBDmut:RXRa IVT, anti-PPARg (DBD mutation: PPARg1 K132A/R137A, NR concentration 270 nM, RXRa partner concentration 90 nM)
Summary of the method: as §1

[14] = test system: PPARg DBDmut IVT, anti-PPARg (DBD mutation: PPARg1 K132A/R137A, NR concentration 270 nM)
Summary of the method: as §1

[15] = test system: PPARg homodimer (NR concentration 180 nM)
Summary of the method: as §1

[16] = test system: PXR:RXRa (NR concentration 270 nM, RXRa partner concentration 90 nM)
Summary of the method: as §1

[17] = test system: PXR homodimer (NR concentration 270 nM)
Summary of the method: as §1

[18] = test system: RARa:RXR (NR concentration 270 nM, RXRa partner concentration 90 nM)
Summary of the method: as §1

[19] = test system: RARa homodimer (NR concentration 270 nM)
Summary of the method: as §1

[20] = test system: RARb:RXRa (NR concentration 270 nM, RXRa partner concentration 90 nM)
Summary of the method: as §1

## ATCGAAAGGGCGAGGTGAGTATAGAGAAAGGGAA
[1]
  PBM binding z-score: 0.707
[2]
  PBM binding z-score: 0.563
[3]
  PBM binding z-score: -0.0358
[4]
  PBM binding z-score: 0.463
[5]
  PBM binding z-score: 0.173
[6]
  PBM binding z-score: 1.38
[7]
  PBM binding z-score: 0.612
[8]
  PBM binding z-score: 0.445
[9]
  PBM binding z-score: 0.457
[10]
  PBM binding z-score: 0.394
[11]
  PBM binding z-score: -0.0167
[12]
  PBM binding z-score: 0.793
[13]
  PBM binding z-score: 0.764
[14]
  PBM binding z-score: 0.945
[15]
  PBM binding z-score: 0.793
[16]
  PBM binding z-score: 0.415
[17]
  PBM binding z-score: 0.345
[18]
  PBM binding z-score: 0.69
[19]
  PBM binding z-score: 0.319
[20]
  PBM binding z-score: 2.09

## GCTAGTTGGTCAGTAAAAGGTCACATACCGGTCG
[1]
  PBM binding z-score: 2.76
[2]
  PBM binding z-score: 4.16
[3]
  PBM binding z-score: 4.82
[4]
  PBM binding z-score: 4.01
[5]
  PBM binding z-score: 0.816
[6]
  PBM binding z-score: 4.22
[7]
  PBM binding z-score: 2.57
[8]
  PBM binding z-score: 4.42
[9]
  PBM binding z-score: 2.3
[10]
  PBM binding z-score: 3.92
[11]
  PBM binding z-score: 1.23
[12]
  PBM binding z-score: 2.96
[13]
  PBM binding z-score: 0.372
[14]
  PBM binding z-score: 0.203
[15]
  PBM binding z-score: 6.37
[16]
  PBM binding z-score: 4.88
[17]
  PBM binding z-score: 0.988
[18]
  PBM binding z-score: 5.66
[19]
  PBM binding z-score: 3.62
[20]
  PBM binding z-score: 4.23

## CCGAGTAGATTATGGGGCATTCAGGCAACGGTGA
[1]
  PBM binding z-score: 0.0957
[2]
  PBM binding z-score: -0.0855
[3]
  PBM binding z-score: -0.262
[4]
  PBM binding z-score: 0.275
[5]
  PBM binding z-score: -0.645
[6]
  PBM binding z-score: 0.18
[7]
  PBM binding z-score: 0.487
[8]
  PBM binding z-score: 0.839
[9]
  PBM binding z-score: 0.0845
[10]
  PBM binding z-score: 0.412
[11]
  PBM binding z-score: 0.855
[12]
  PBM binding z-score: 1
[13]
  PBM binding z-score: -0.628
[14]
  PBM binding z-score: -0.679
[15]
  PBM binding z-score: 0.156
[16]
  PBM binding z-score: -0.457
[17]
  PBM binding z-score: 0.0578
[18]
  PBM binding z-score: -0.525
[19]
  PBM binding z-score: -0.197
[20]
  PBM binding z-score: 0.0647

## GCTTACGAGTCAAAGGTTATAGCATGAATAGAAT
[1]
  PBM binding z-score: 2.49
[2]
  PBM binding z-score: 3
[3]
  PBM binding z-score: -0.0276
[4]
  PBM binding z-score: 2.72
[5]
  PBM binding z-score: -0.261
[6]
  PBM binding z-score: 4.52
[7]
  PBM binding z-score: 5.72
[8]
  PBM binding z-score: 6.18
[9]
  PBM binding z-score: 4.17
[10]
  PBM binding z-score: 6.28
[11]
  PBM binding z-score: -0.0786
[12]
  PBM binding z-score: 1.3
[13]
  PBM binding z-score: 0.924
[14]
  PBM binding z-score: -0.155
[15]
  PBM binding z-score: 0.792
[16]
  PBM binding z-score: 2.73
[17]
  PBM binding z-score: -0.0683
[18]
  PBM binding z-score: 4.4
[19]
  PBM binding z-score: -0.195
[20]
  PBM binding z-score: 1.78

## GCTGGCAGGCCATTTGGGTCACTCAATGACGGGC
[1]
  PBM binding z-score: 0.108
[2]
  PBM binding z-score: 0.0335
[3]
  PBM binding z-score: -0.419
[4]
  PBM binding z-score: -0.156
[5]
  PBM binding z-score: -0.843
[6]
  PBM binding z-score: 1.3
[7]
  PBM binding z-score: 0.526
[8]
  PBM binding z-score: 0.786
[9]
  PBM binding z-score: -0.361
[10]
  PBM binding z-score: 0.136
[11]
  PBM binding z-score: 0.621
[12]
  PBM binding z-score: 1.63
[13]
  PBM binding z-score: -1.06
[14]
  PBM binding z-score: -1.22
[15]
  PBM binding z-score: -0.317
[16]
  PBM binding z-score: 0.654
[17]
  PBM binding z-score: 0.117
[18]
  PBM binding z-score: 0.679
[19]
  PBM binding z-score: -0.882
[20]
  PBM binding z-score: 1.63

## CCTCGGAGGACAGAAGGGCAGAGCTGTCCGCTTT
[1]
  PBM binding z-score: -0.424
[2]
  PBM binding z-score: -0.658
[3]
  PBM binding z-score: -0.967
[4]
  PBM binding z-score: -0.952
[5]
  PBM binding z-score: -1.04
[6]
  PBM binding z-score: -1.11
[7]
  PBM binding z-score: -0.572
[8]
  PBM binding z-score: -0.994
[9]
  PBM binding z-score: -1.32
[10]
  PBM binding z-score: -1.13
[11]
  PBM binding z-score: -0.39
[12]
  PBM binding z-score: -0.863
[13]
  PBM binding z-score: -1.35
[14]
  PBM binding z-score: -1.74
[15]
  PBM binding z-score: -0.82
[16]
  PBM binding z-score: -0.857
[17]
  PBM binding z-score: -0.749
[18]
  PBM binding z-score: -0.782
[19]
  PBM binding z-score: -0.361
[20]
  PBM binding z-score: 1.2

Reference: the supplement of paper PMC6555819
